Results filed as inconclusive are left out. Active and inactive are the calls of the source. Calls follow the shape of the dose curve; as a rule, active = well fitted cell-killing curve with a large enough effect; inconclusive = small, poorly fitted or top-dose-only effect, or effect the other way; inactive = flat fitted curve, though single readings scatter.
Legend:
Assay in all cases: Primary qHTS to identify gynecologic anti-cancer compounds using libraries of approved drugs and bioactive compounds (AID 1345084); also: nearly all actives have a fitted effect of over 55% in size
C33A = settings: Gynecologic cancer cell panel viability, ATPlite luminescence, 48 h; series mostly up to 57.5 µM
Summary of the method: (§1)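 Five-point cytotoxicity, 48 h drug exposure at 37 C, 5% CO2, on cells seeded 16 h beforehand. ATP content read by ATPlite luminescence.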

CAOV3 = settings: Gynecologic cancer cell panel viability, ATPlite luminescence, 48 h; series mostly up to 57.5 µM
Summary of the method: as §1

CASKI = settings: Gynecologic cancer cell panel viability, ATPlite luminescence, 48 h; series mostly up to 57.5 µM
Summary of the method: as §1

HeLa = settings: Gynecologic cancer cell panel viability, ATPlite luminescence, 48 h; series mostly up to 57.5 µM
Summary of the method: as §1

JEG-3 = settings: Gynecologic cancer cell panel viability, ATPlite luminescence, 48 h; series mostly up to 57.5 µM
Summary of the method: as §1

Tov112D = settings: Gynecologic cancer cell panel viability, ATPlite luminescence, 48 h; series mostly up to 57.5 µM
Summary of the method: as §1

Es-2 = settings: Gynecologic cancer cell panel viability, ATPlite luminescence, 48 h; series mostly up to 57.5 µM
Summary of the method: as §1

Hek293T = settings: Gynecologic cancer cell panel viability, ATPlite luminescence, 48 h, control line for the selectivity index; series mostly up to 57.5 µM
Summary of the method: as §1

OV90 = settings: Gynecologic cancer cell panel viability, ATPlite luminescence, 48 h; series mostly up to 57.5 µM
Summary of the method: as §1

Tov-21-G = settings: Gynecologic cancer cell panel viability, ATPlite luminescence, 48 h; series mostly up to 57.5 µM
Summary of the method: as §1

PA-1 = settings: Gynecologic cancer cell panel viability, ATPlite luminescence, 48 h; series mostly up to 57.5 µM
Summary of the method: as §1

SKOV3 = settings: Gynecologic cancer cell panel viability, ATPlite luminescence, 48 h; series mostly up to 57.5 µM
Summary of the method: as §1
% is scaled to controls: 0 for no effect and ±100 for the full control effect; potency is read from the fitted curve at half-maximal effect.

N#Cc1cc(CN2CCC(Nc3ncnc4sc(Cl)cc34)CC2)ccc1F
inactive: Potency (C33A) | Potency (CAOV3) | Potency (CASKI) | Potency (HeLa) | Potency (JEG-3) | Potency (Tov112D)

O=C(NCCCNc1nc(Nc2cccc(CN3CCOCC3)c2)ncc1C1CC1)C1CCC1
inactive: Potency (C33A) | Potency (CASKI) | Potency (Es-2) | Potency (Hek293T) | Potency (JEG-3) | Potency (OV90) | Potency (Tov112D)
active: Potency (CAOV3) 11.2 µM | Potency (Tov-21-G) 15.8 µM

O=C(NCCN1CCOCC1)c1cc2c(Oc3ccc(NC(=O)C4(C(=O)Nc5ccc(F)cc5)CC4)cc3)ccnc2[nH]1
inactive: Potency (C33A) | Potency (CAOV3) | Potency (CASKI) | Potency (HeLa) | Potency (Hek293T) | Potency (JEG-3) | Potency (PA-1) | Potency (SKOV3) | Potency (Tov-21-G) | Potency (Tov112D)

O=C(Nc1nc2ccc([N+](=O)[O-])cc2s1)C1CCCCC1
inactive: Potency (C33A) | Potency (CAOV3) | Potency (CASKI) | Potency (HeLa) | Potency (Hek293T) | Potency (JEG-3) | Potency (OV90) | Potency (PA-1) | Potency (Tov-21-G) | Potency (Tov112D)

C=CC(=O)N1CCCN(c2cc(NCCC(=O)O)nc(-c3ccccn3)n2)CC1
inactive: Potency (C33A) | Potency (CAOV3) | Potency (CASKI) | Potency (HeLa) | Potency (Hek293T) | Potency (JEG-3) | Potency (PA-1) | Potency (Tov-21-G) | Potency (Tov112D)

C/C=C(\C)C(=O)O[C@H]1C=CC(=O)O[C@H]1/C=C/[C@@H](O)[C@H](C)O
inactive: Potency (C33A) | Potency (CAOV3) | Potency (CASKI) | Potency (HeLa) | Potency (OV90) | Potency (SKOV3) | Potency (Tov112D)

C#CC(=O)N(c1ccc(OC)cc1OC)C(C(=O)NCC(=O)OCC)c1cccs1 (configuration not stated)
active: Potency (C33A) 5.01 µM | Potency (CAOV3) 1.78 µM | Potency (CASKI) 22.4 µM | Potency (Es-2) 1.41 µM | Potency (JEG-3) 15.8 µM | Potency (PA-1) 1.58 µM | Potency (SKOV3) 3.16 µM | Potency (Tov-21-G) 0.398 µM | Potency (Tov112D) 6.31 µM

C=C1CC(=O)C2OC2(C)CC2OC(=O)C(=C)C2C(O)C1OC(=O)/C(C)=C\C (configuration not stated)
inactive: Potency (C33A) | Potency (CAOV3) | Potency (CASKI) | Potency (HeLa) | Potency (JEG-3) | Potency (OV90) | Potency (PA-1) | Potency (SKOV3) | Potency (Tov112D)

CC(=O)O[C@@H]1[C@H](O[C@@H]2O[C@@H](CO)[C@H](O)[C@H]2O)[C@@H](O[C@@H]2O[C@@H](C)[C@H](O[C@@H]3OC[C@@H](O)[C@H](O)[C@H]3O)[C@@H](O)[C@H]2O)[C@H](OC(=O)[C@]23CCC(C)(C)C[C@H]2C2=CCC4[C@@]5(C)CC[C@H](O[C@@H]6O[C@H](C(=O)O)[C@@H](O)[C@H](O)[C@H]6O[C@@H]6O[C@H](CO)[C@H](O)[C@H](O)[C@H]6O)[C@@](C)(C=O)C5CC[C@@]4(C)[C@]2(C)C[C@H]3O)O[C@@H]1C (some centres not stated)
inactive: activity change, negative = cytotoxicity (C33A) -10.4% [at 6.55 µM] | activity change, negative = cytotoxicity (CAOV3) -10.3% [at 6.55 µM] | activity change, negative = cytotoxicity (CASKI) -9.38% [at 6.55 µM] | activity change, negative = cytotoxicity (HeLa) 10% [at 6.55 µM] | activity change, negative = cytotoxicity (JEG-3) 6.34% [at 6.55 µM] | activity change, negative = cytotoxicity (SKOV3) 8.44% [at 6.55 µM] | activity change, negative = cytotoxicity (Tov112D) -3.22% [at 6.55 µM]

C=C1C(=O)O[C@@H]2C[C@@]3(C)C[C@@H](O)C[C@H](C)C3=C[C@H]12
inactive: Potency (C33A) | Potency (CAOV3) | Potency (CASKI) | Potency (HeLa) | Potency (Hek293T) | Potency (JEG-3) | Potency (OV90) | Potency (PA-1) | Potency (SKOV3) | Potency (Tov112D)

COC(=O)CC(O)CC(O)/C=C/c1c(C)ccc2c1C(OC(C)=O)CC(C)C2 (configuration not stated)
inactive: Potency (C33A) | Potency (CAOV3) | Potency (CASKI) | Potency (Es-2) | Potency (Hek293T) | Potency (JEG-3) | Potency (SKOV3) | Potency (Tov-21-G)

C=C(C)C(=O)OC1CC(CO)CCC/C(CO)=C/C2OC(=O)C(=C)C21 (configuration not stated)
inactive: Potency (C33A) | Potency (CAOV3) | Potency (CASKI) | Potency (HeLa) | Potency (JEG-3) | Potency (OV90) | Potency (SKOV3) | Potency (Tov112D)

Cc1c(C(=O)Nc2ccc(N3CCC(N4CCOCC4)CC3)c(C#N)c2)cnn1-c1ccc(Cl)cc1
inactive: Potency (CAOV3) | Potency (CASKI) | Potency (HeLa) | Potency (SKOV3) | Potency (Tov-21-G) | Potency (Tov112D)
active: Potency (C33A) 0.891 µM | Potency (JEG-3) 0.794 µM

Cc1cc2c(F)c(Oc3ncnn4cc(OCC(C)OC(=O)C(C)N)c(C)c34)ccc2[nH]1 (configuration not stated)
inactive: Potency (C33A) | Potency (CAOV3) | Potency (CASKI) | Potency (Es-2) | Potency (OV90) | Potency (PA-1) | Potency (SKOV3) | Potency (Tov-21-G)

C=C1C(=O)O[C@@H]2/C=C(\C)CC/C=C(/C=O)[C@H](OC)[C@@H](OC(=O)C(C)C)[C@@H]12
inactive: Potency (C33A) | Potency (CAOV3) | Potency (CASKI) | Potency (HeLa) | Potency (JEG-3) | Potency (PA-1) | Potency (SKOV3) | Potency (Tov112D)

CNc1nc(NCc2ccc(NS(C)(=O)=O)cc2Cl)cc(-c2ccccn2)n1
inactive: Potency (C33A) | Potency (CAOV3) | Potency (CASKI) | Potency (HeLa) | Potency (JEG-3) | Potency (PA-1) | Potency (Tov-21-G)

C[C@H](CN(C)C)Oc1nc(Nc2cc3cccc(Cl)c3cn2)cnc1C#N
active: Potency (SKOV3) 12.6 µM
inactive: Potency (C33A) | Potency (CAOV3) | Potency (CASKI) | Potency (HeLa) | Potency (JEG-3) | Potency (OV90) | Potency (PA-1) | Potency (Tov112D)

COc1ccc([C@H]2OC[C@H]3O[C@@H](O[C@H]4[C@@H]2NC[C@@H]4O)[C@H](O)[C@H]3O)cc1
active: Potency (C33A) 7.08 µM | Potency (CAOV3) 2.82 µM | Potency (CASKI) 5.01 µM | Potency (Es-2) 4.47 µM | Potency (Hek293T) 3.16 µM | Potency (JEG-3) 5.01 µM | Potency (PA-1) 5.01 µM | Potency (SKOV3) 3.98 µM | Potency (Tov-21-G) 2.82 µM | Potency (Tov112D) 5.62 µM

Source: PubChem BioAssay (NCATS)
